In PubChem BioAssay AID720633 (The Scripps Research Institute Molecular Screening Center, 2013):
This is one part of the list. A number with no mark means an inactive call.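 The calls were made as follows: active = inhibition above the cutoff, the mean of compounds lying between the control bounds plus 3 SD of those compounds (cut at about 17% in these data); inactive = the rest.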

These compounds were tested against Fibrinogen beta chain (Homo sapiens) (UniProt P02675) (assay: DD(E) binders in alternate-peptide displacement assay, confirmation, counter-screen for fibrin DD(E)-Tn7 binding project, biochemical, fluorescence polarization, human fibrin (AID 720633;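 also: 0% = median of compound sample wells and 100% = excess unlabeled Aha-Tn7 peptide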)). Conditions: TRITC-Tn7 probe displacement, at 8.3 µM, active compounds read high.
Fibrinogen beta chain (Homo sapiens), sequence (P02675 whole entry, looked up): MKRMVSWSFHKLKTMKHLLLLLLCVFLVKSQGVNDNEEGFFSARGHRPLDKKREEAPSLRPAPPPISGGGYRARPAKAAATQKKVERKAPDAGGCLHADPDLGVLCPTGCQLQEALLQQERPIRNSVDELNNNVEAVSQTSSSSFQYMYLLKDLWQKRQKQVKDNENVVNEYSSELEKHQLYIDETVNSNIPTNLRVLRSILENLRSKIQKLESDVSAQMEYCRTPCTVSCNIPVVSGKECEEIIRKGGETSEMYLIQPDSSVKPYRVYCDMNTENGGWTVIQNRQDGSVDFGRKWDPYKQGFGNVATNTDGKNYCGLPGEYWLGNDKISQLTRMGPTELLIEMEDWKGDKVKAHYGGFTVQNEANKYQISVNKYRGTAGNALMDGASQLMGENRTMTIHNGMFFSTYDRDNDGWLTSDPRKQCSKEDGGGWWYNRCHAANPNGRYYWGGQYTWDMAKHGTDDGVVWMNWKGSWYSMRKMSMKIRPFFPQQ

Compound | inhibition [%]
Cc1nnc2n1N=C(c1ccc3c(c1)NC(=O)CO3)CS2 | -7.74
CC(C)(C)c1cc(CN2CCN(CCC#N)CC2)cc(C(C)(C)C)c1O | 0.66
COc1cccc(N2CC(NS(=O)(=O)c3cccs3)CC2=O)c1 (centres undefined) | -2.24
CCOc1ccc(Nc2oc(Cc3ccccc3)nc2C#N)cc1 | -10.1
Cc1cc2nc3c(=O)[nH]c(=O)nc-3n(C[C@H](O)[C@H](O)[C@H](O)CO)c2cc1C | 12.4
c1cc(-c2nn[nH]n2)ccc1CN1CCCCC1 | -9.04
O=C(/C=C/c1ccccc1[N+](=O)[O-])NCC1CCCO1 (centres undefined) | 6.91
COc1ccc(N=Nc2c(-c3ccc(OC)cc3)[nH]oc2=O)cc1 | -6.55
O=C(COC(=O)/C=C/c1ccc(OC(F)F)cc1)NC1CCCCC1 | 6.67
Cc1nn(C)cc1N1C(=O)c2cccc3c(N)ccc(c23)C1=O | 1.67
O=C(Nc1ccon1)c1sc2ccccc2c1Cl | -2.1
Cc1cc2nc3c(=O)n(Cc4ccccc4)c(=O)[nH]c3nc2cc1N | -4.98
O=C(COC(=O)c1ccc([N+](=O)[O-])cc1Cl)NC(=O)c1ccccc1 | 1.45
Cn1c(CC(=O)NNC(=O)c2ccccc2F)nc2ccccc21 | -5.95
OC(c1ccccc1)c1nc(-c2cnc3ccccc3c2)cs1 (centres undefined) | 3.54
COc1ccc(-c2nc(CCNC(=O)c3ccc(Br)o3)cs2)cc1 | -3.63
CN1c2ccc(C=O)c3c(C=O)ccc(c23)N(C)C1(C)C | -6.98
O=C(CSc1nnc(-c2ccccn2)n1-c1ccc(Cl)cc1)Nc1ccccc1-c1ccccc1 | -2.23
CN1C(=O)c2cccc3c(N)ccc(c23)C1=O | 8.6
Oc1ccc2ccc3cccc[n+]3c2c1 | -23.9
COc1ccc(S(=O)(=O)c2c[nH]c(=S)[nH]c2=O)cc1Cl | -4.35
O=C(NCc1ccccc1)c1cccc(NC(=O)C2CCCCC2)c1 | 0.56
COc1cc(C(=S)N2CCOCC2)ccc1O | 6.48
C#CCNc1ccc(C(=O)OCC)cc1 | 4.2
